This is an account of results in PubChem BioAssay.

Assay [1] addresses Regulator of G-protein signaling 16 (Homo sapiens) (UniProt O15492). The assay can be described thus: modulators of RGS–Galpha-o binding, primary screen, biochemical, multiplexed beads, flow cytometry, RGS4/7/8/16/19 (AID 1504).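 Further: fluorescently labeled Galpha-o bound to GDP with aluminium fluoride binding biotinylated RGS beads.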 The note with it: multiplexed bead flow cytometry, measured here: RGS16 interaction, at 10 µM. On the technique in general: A flow cytometer gives signals particle by particle.

Assay [2] addresses Regulator of G-protein signaling 19 (Homo sapiens) (UniProt P49795). Described as above. The note with it: multiplexed bead flow cytometry, measured here: RGS19 interaction, at 10 µM.
The target of assay [3] is Regulator of G-protein signaling 7 (Homo sapiens) (UniProt P49802). The description is as above. Conditions: multiplexed bead flow cytometry, measured here: RGS7 interaction, at 10 µM.
The target in assay [4] is Regulator of G-protein signaling 8 (Homo sapiens) (UniProt P57771). The description is as above. The note with it: multiplexed bead flow cytometry, measured here: RGS8 interaction, at 10 µM.
Assay [5] in a line: disruption of biotin probe capture by avidin, counter-screen for RGS protein interaction modulators, biochemical, flow cytometry, bead-based (AID 1783;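 active means inhibition above 50%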;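 further: median green fluorescence of gated singlet beads compared with DMSO control wells; 0% = DMSO wells and 100% = complete loss of bead fluorescence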). The note with it: streptavidin beads, fluorescein-biotin binding; at 10 µM, stronger effect = higher value. For orientation: A counterscreen serves to expose hits that act by an unwanted route or on another target.
Assay [6] has as its target Guanine nucleotide-binding protein G(o) subunit alpha (Homo sapiens) (UniProt P09471). Kind of assay: RGS8-Galphao binding modulators, confirmation, biochemical, multiplexed bead flow cytometry, single concentration (AID 1836; in the data active means binding response below about 72% or above about 130%; inactive means in between;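 further: Galphao activated as GDP AlF4 complex before binding bead RGS8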). Conditions: bead-based flow cytometry RGS8-Galphao binding, fluorescence; at 10 µM; actives lie on both sides.
Assay [7] has the same target. The assay can be described thus: RGS7-Galphao binding modulators, confirmation, biochemical, multiplexed bead flow cytometry, single concentration (AID 1837; in the data active means response below about 75% or above about 130%; inactive means in between;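 further: fluorescent Galphao activated with GDP and aluminum fluoride binding bead-coupled RGS7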). Conditions: bead-based flow cytometry RGS7-Galphao binding; at 10 µM; actives lie on both sides.
Assay [8] has as its target Regulator of G-protein signaling 16 (Homo sapiens) + Guanine nucleotide-binding protein G(o) subunit alpha (Homo sapiens) (UniProt O15492+P09471). Kind of assay: modulators of RGS16-Galphao protein binding, confirmation, biochemical, single concentration, multiplexed bead flow cytometry (AID 1838; in the data active means response below about 74% or above about 130%; inactive means in between;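 further: Galphao activated as the GDP aluminium fluoride complex binding bead-coupled RGS16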). Conditions: bead-based flow cytometry, at 10 µM, actives lie on both sides.

The target in assay [9] is Guanine nucleotide-binding protein G(o) subunit alpha (Homo sapiens) (UniProt P09471). The assay can be described thus: modulators of RGS4-Galphao protein binding, confirmation, biochemical, single concentration, multiplexed bead flow cytometry (AID 1840; in the data active means binding response below about 74% or above about 130%; inactive means in between). Conditions: at 10 µM, actives lie on both sides.
Chain of Guanine nucleotide-binding protein G(o) subunit alpha (Homo sapiens) (P09471 whole entry, looked up): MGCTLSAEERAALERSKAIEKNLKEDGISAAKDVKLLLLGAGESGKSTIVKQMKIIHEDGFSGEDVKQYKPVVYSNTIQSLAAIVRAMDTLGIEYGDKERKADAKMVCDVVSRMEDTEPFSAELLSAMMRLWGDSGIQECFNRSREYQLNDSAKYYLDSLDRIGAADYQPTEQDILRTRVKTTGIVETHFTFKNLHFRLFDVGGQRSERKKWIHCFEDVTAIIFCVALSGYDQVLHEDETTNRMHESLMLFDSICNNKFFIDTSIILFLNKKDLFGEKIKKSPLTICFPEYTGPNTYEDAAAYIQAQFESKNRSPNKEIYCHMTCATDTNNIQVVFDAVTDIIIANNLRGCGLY
For assay [10], the target named is Guanine nucleotide-binding protein G(o) subunit alpha (Homo sapiens) + Regulator of G-protein signaling 19 (Homo sapiens) (UniProt P09471+P49795). Kind of assay: regulators of RGS19-Galphao binding, confirmation, biochemical, single point, multiplexed bead flow cytometry (AID 1841).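 Further: 100% = no compound control and 0% = blank background.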 The note with it: bead-based flow cytometry RGS19-Galphao binding; at 10 µM; actives lie on both sides.
Chain of Guanine nucleotide-binding protein G(o) subunit alpha (Homo sapiens) + Regulator of G-protein signaling 19 (Homo sapiens) (P09471 whole entry, looked up): as above
Chain of Guanine nucleotide-binding protein G(o) subunit alpha (Homo sapiens) + Regulator of G-protein signaling 19 (Homo sapiens) (P49795 whole entry, looked up): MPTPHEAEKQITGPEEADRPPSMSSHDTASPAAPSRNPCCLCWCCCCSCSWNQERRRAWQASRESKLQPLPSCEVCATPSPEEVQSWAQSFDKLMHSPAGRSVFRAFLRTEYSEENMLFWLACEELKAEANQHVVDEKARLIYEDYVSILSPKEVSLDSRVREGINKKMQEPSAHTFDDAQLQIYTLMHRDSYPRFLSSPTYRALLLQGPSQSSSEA

Structures are written as SMILES. The list shows a part of the results. The source made the active and inactive calls. Unless noted, no stated cut-off is given here; in the data, active means response below about 50% or above about 160%; inactive means in between.

Chain of Regulator of G-protein signaling 16 (Homo sapiens) + Guanine nucleotide-binding protein G(o) subunit alpha (Homo sapiens) (O15492 whole entry, looked up): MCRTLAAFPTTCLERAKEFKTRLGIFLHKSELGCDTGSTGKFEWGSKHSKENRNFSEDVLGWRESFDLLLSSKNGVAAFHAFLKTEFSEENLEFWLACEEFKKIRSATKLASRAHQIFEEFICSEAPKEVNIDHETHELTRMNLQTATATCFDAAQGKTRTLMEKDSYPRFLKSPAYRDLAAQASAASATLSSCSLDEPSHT
Chain of Regulator of G-protein signaling 16 (Homo sapiens) + Guanine nucleotide-binding protein G(o) subunit alpha (Homo sapiens) (P09471 whole entry, looked up): as the sequence (P09471 whole entry, looked up) above

In the case of `O=C(CN1CCCCC1)N1c2ccccc2Sc2ccc(C(F)(F)F)cc21`, the RGS16–Galpha-o binding response in assay [1] was -6.83%. For the same compound, the RGS19–Galpha-o binding response in assay [2] was found to be 241%. The RGS7–Galpha-o binding response in assay [3] came to 27.5%. The compound also gave an RGS8–Galpha-o binding response in assay [4] of 22.7%.
With `N#Cc1nc(COc2ccc(-c3ccccc3)cc2)oc1NCc1cccnc1`, the RGS16–Galpha-o binding response in [1] is 0%. Further, the RGS19–Galpha-o binding response in [2] came out at 78.7%. Besides, the RGS7–Galpha-o binding response in assay [3] came out at 202%. The RGS8–Galpha-o binding response in [4] was found to be 167%. The inhibition (in general, the change of the read-out against control, counted positive when it falls) in assay [5] is 6.8% (inactive). Also, the binding response (% of control) was 156% [activator] (active) in assay [6] and 376% [activator] (active) in [9]. In addition, the response (percent of control binding) in assay [7] is 517% [activator] (active); in [10], 565% (active). Also, the response (% of control binding) in assay [8] was 364% [activator] (active).
For `CCCn1nnnc1NC(=O)COc1ccc(Cl)cc1C`, the RGS16–Galpha-o binding response in assay [1] was 2.27%. Moreover, the RGS19–Galpha-o binding response in [2] was -359%. The RGS7–Galpha-o binding response in [3] came out at 17.1%. In assay [4], the RGS8–Galpha-o binding response was 11.9%.
Consider `Cc1cc(=O)n2[nH]c(-c3sccc3-n3c(C)ccc3C)cc2n1`, for which the RGS16–Galpha-o binding response in assay [1] was found to be 44.4%. For the same compound, the RGS19–Galpha-o binding response in [2] was determined as 5890%. Moreover, the RGS7–Galpha-o binding response in assay [3] is -34.3%. Also, the RGS8–Galpha-o binding response in [4] turned out to be 61.1%. Besides, the inhibition in assay [5] is -1.8% (inactive). In addition, the figures for the binding response (% of control) in [6] and in [9] were 103% (inactive) and 89.2% (inactive), respectively. Moreover, the values for the response (percent of control binding) in [7] and in assay [10] were 86.4% (inactive) and 80.1% (inactive), respectively. The response (% of control binding) in assay [8] is 95.8% (inactive).
On to `O=C(CSc1ccc2nnc(-c3ccccc3)n2n1)N1CCCc2ccccc21`, for which the RGS16–Galpha-o binding response in assay [1] came to 413%. Moreover, the RGS19–Galpha-o binding response in assay [2] is -1120%. In addition, the RGS7–Galpha-o binding response in assay [3] was found to be 207%. For the same compound, the RGS8–Galpha-o binding response in [4] was determined as 112%. In addition, the inhibition in assay [5] was 2% (inactive). Further, the binding response (% of control) was 104% (inactive) in assay [6] and 103% (inactive) in assay [9]. Moreover, the response (percent of control binding) is 101% (inactive) in [7] and 108% (inactive) in assay [10]. Besides, in [8], the response (% of control binding) is 101% (inactive).
`COc1ccc(CCC(=O)OCC(=O)Nc2ccc(C)c(S(=O)(=O)N(C)C)c2)cc1`: in [1], the RGS16–Galpha-o binding response is 69.9%. Besides, in assay [2], the RGS19–Galpha-o binding response is -376%. Also, the RGS7–Galpha-o binding response in assay [3] is 45.2%. Also, in [4], the RGS8–Galpha-o binding response was 57.7%. In [5], the inhibition is 2.5% (inactive). The binding response (% of control) is 104% (inactive) in [6] and 103% (inactive) in assay [9]. Further, the figures for the response (percent of control binding) in [7] and in [10] were 104% (inactive) and 100% (inactive), respectively. For the same compound, the response (% of control binding) in [8] was 104% (inactive).
Consider `CC(=O)N1CC[n+]2c(-c3ccc([N+](=O)[O-])cc3)csc21`, for which the RGS16–Galpha-o binding response in assay [1] stood at 12.8%. Moreover, in assay [2], the RGS19–Galpha-o binding response came to 114%. The RGS7–Galpha-o binding response in [3] was 102%. In addition, the RGS8–Galpha-o binding response in [4] is 63.1%. For the same compound, the inhibition in assay [5] was -0.8% (inactive). The binding response (% of control) was 80.5% (inactive) in assay [6] and 66.7% (active) in assay [9]. The values for the response (percent of control binding) in assay [7] and in [10] were 67.2% (active) and 62.5% (inactive), respectively. The response (% of control binding) in [8] is 58% (active).
In the case of `Cc1cc(C)nc(/N=C2\NC(=O)CC(C(=O)O)N2c2ccc(Cl)cc2Cl)n1` (stereo not drawn), the RGS16–Galpha-o binding response in assay [1] worked out at 99.8%. In addition, the RGS19–Galpha-o binding response in assay [2] was 104%. Also, the RGS7–Galpha-o binding response in [3] was 170%. In assay [4], this compound came in with an RGS8–Galpha-o binding response of 107%. In assay [5], the inhibition was 0.1% (inactive). Also, the binding response (% of control) in assay [6] and in assay [9] was 102% (inactive) in each case. The response (percent of control binding) in assay [7] and in [10] was 101% (inactive) in each case. Further, the response (% of control binding) in assay [8] was 102% (inactive).
`CCOC(=O)NNc1cc(C(F)(F)F)ccn1`: the RGS16–Galpha-o binding response in assay [1] stood at 148%. Besides, in assay [2], the RGS19–Galpha-o binding response worked out at 84.9%. Moreover, the RGS7–Galpha-o binding response in assay [3] turned out to be 66.9%. In [4], the RGS8–Galpha-o binding response worked out at 133%. In addition, the inhibition in assay [5] was -0.7% (inactive). Besides, the binding response (% of control) was 104% (inactive) in [6] and 102% (inactive) in assay [9]. Moreover, the response (percent of control binding) was 107% (inactive) in assay [7] and 109% (inactive) in assay [10]. Moreover, the response (% of control binding) in [8] was 104% (inactive).
